PubChem BioAssay (EPA / NIEHS)
Results filed as inconclusive are left out. Calls of active or inactive are those of the source. How the source made its calls: active means hit-call score of the fitted dose curve at least 0.9, where 1 is the maximum; inconclusive means response in the unintended direction; inactive means score below 0.9.

Target: Cellular tumor antigen p53 (Homo sapiens) (UniProt P04637)
Test: TOX21_p53_BLA_p2_ratio: Tox21 HCT-116 p53 Agonism Beta-lactamase Assay, Ratio, Phase 2 (AID 2283592)
In short: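 HCT-116 cells with p53-responsive beta-lactamase reporter, 4000 cells/well, preincubated 5 h, then compound in DMSO (217-fold dilution) for 16 h at 37C. CCF4-AM substrate 2 h at room temperature; 460/530 nm emission ratio fitted upward versus DMSO.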

Sequence of Cellular tumor antigen p53 (Homo sapiens) (P04637 whole entry, looked up): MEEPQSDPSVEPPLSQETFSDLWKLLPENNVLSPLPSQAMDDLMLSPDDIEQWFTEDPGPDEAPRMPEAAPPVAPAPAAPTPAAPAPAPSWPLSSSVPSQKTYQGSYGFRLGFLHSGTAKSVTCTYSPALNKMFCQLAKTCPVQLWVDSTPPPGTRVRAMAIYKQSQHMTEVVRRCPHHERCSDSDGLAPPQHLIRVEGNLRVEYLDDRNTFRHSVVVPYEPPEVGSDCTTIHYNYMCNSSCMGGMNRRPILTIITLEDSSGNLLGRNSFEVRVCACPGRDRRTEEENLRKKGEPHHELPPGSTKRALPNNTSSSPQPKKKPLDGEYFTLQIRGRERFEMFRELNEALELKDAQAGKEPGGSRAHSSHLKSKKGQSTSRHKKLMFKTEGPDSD

SMILES | outcome
c1ccc(C2CC2)c(OCC2=NCCN2)c1 | inactive
CN1CCCC(=C(c2cccs2)c2cccs2)C1 | inactive
O=C(Cl)c1ccccc1F | inactive
CC(C)Br | inactive
O=C(C[C@@H]1NCCC[C@H]1O)Cn1cnc2cc(Br)c(Cl)cc2c1=O | inactive
C=C1C[C@@H]2[C@H](CC[C@]3(C)C(=O)CC[C@@H]23)[C@@]2(C)C=CC(=O)C=C12 | inactive
CSSC | inactive
CC(CCc1ccccc1)NC(C)C(O)c1ccc(O)cc1 (configuration not stated) | inactive
C#CC(C)(O)CC (configuration not stated) | inactive
Cc1ncc2n1-c1ccc(Cl)cc1C(c1ccccc1F)=NC2 | inactive
Clc1cccc(N2CCNCC2)c1 | inactive
Clc1ccc(C(Cl)(Cl)Cl)cc1Cl | inactive
CC(=O)OC1(c2ccccc2)CCN(CCc2ccccc2)CC1 | inactive
COC(=O)C(Cl)C(=O)OC | inactive
C[N+](C)(C)CCOC(=O)C(O)(c1ccccc1)c1ccccc1 | inactive
CC(=O)OCC(=O)[C@H]1CC[C@H]2[C@@H]3CC[C@H]4C[C@H](O)CC[C@]4(C)[C@H]3C(=O)C[C@]12C | inactive
C[C@@H]([C@H](O)c1ccccc1)N(C)C | inactive
